{
  "source": "PubChem BioAssay (NCI)",
  "note": "Where “and” joins values, the source holds several entries; their conditions need not be identical. Equal entries are not always repeated. Compounds without any hit were thinned out: in the full panel of roughly 83,000, 20% have a hit.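 Single-dose data. Exposure time 48 hours. Values below 10 considered active.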 Calls of active or inactive are those of the source.",
  "data": [
    {"test_system": "MDA-MB-468 breast", "experiment": "NCI-60 one-dose screen, 48 h (100 = growth as untreated, 0 = no growth, -100 = all killed)", "settings": "10 µM unless noted", "values": [
      {"smiles": "CCC(CO)Nc1nc2ccc(Cl)cc2c2ccccc12", "note": "(stereo not given)", "growth": "33% (inactive)"},
      {"smiles": "CNC(=O)c1cc(Oc2ccc3nc(NC(=O)Nc4ccc(F)cc4F)sc3c2)ccn1", "growth": "51.2% (inactive)"},
      {"smiles": "Cc1ccc2[nH]c3nc4cccnc4c(C)c3c2c1", "growth": "-35% (active)"},
      {"smiles": "N#CCCc1c[nH]c2ccccc12", "growth": "94.5% (inactive)"},
      {"smiles": "Cc1nc2ccccc2c(/C=C/c2ccccc2)c1C(=O)/C=C/c1ccc(Cl)cc1", "growth": "19.4% (inactive)"},
      {"smiles": "CC1=CC2c3oc(-c4ccccc4)c(C(=O)c4ccccc4)c3CNC2C=C1", "note": "(stereo not given)", "growth": "97.7% (inactive)"},
      {"smiles": "O=C(CCl)N(O)c1ccc(/C=C/c2ccccc2)cc1", "growth": "25% (inactive) and 6.6% (active)"},
      {"smiles": "Cc1cc(NCc2cc(Nc3ccnc4cc(Cl)ccc34)ccc2F)nc(N2CCOCC2)n1", "growth": "39.9% (inactive)"},
      {"smiles": "Nc1cc(-c2c[nH]c3ccc(Cl)cc23)nc2cc(-c3c[nH]c4ccc(Cl)cc34)nn12", "growth": "68.2% (inactive)"},
      {"smiles": "COc1ccc(N/N=C/c2c(-c3ccc(S(C)(=O)=O)cc3)nc3ccccn23)cc1", "growth": "58.2% (inactive)"},
      {"smiles": "COc1cc2c(cc1-c1c(C)noc1C)ncc1nc(C3CCC(F)(F)CC3)n(C3CCC(OC(F)F)CC3)c12", "note": "(stereo not given)", "growth": "43.4% (inactive)"},
      {"smiles": "CC(C)c1ccc(-c2cnc3nonc3n2)cc1", "growth": "21% (inactive)"},
      {"smiles": "CN1CCC(=C(c2ccccc2)c2ccccc2)C(c2ccccc2)C1", "note": "(stereo not given)", "growth": "87.6% (inactive)"},
      {"smiles": "Cn1ccnc1C(=O)/C=C/c1ccc(C(=O)Nc2ccc(S(F)(F)(F)(F)F)cc2)cc1", "growth": "14.5% (inactive)"},
      {"smiles": "COc1cc(/C=C/C(=O)c2ccc(-n3cc(CN4CCN(c5cc6c(cc5F)c(=O)c(C(=O)O)cn6C5CC5)CC4)nn3)cc2)cc(OC)c1OC", "growth": "72.5% (inactive)"},
      {"smiles": "CN=S(=O)(NC(=O)c1ccc(Cl)cc1Cl)c1ccc(Br)s1", "note": "(stereo not given)", "growth": "88.3% (inactive)"},
      {"smiles": "Cc1cccc2c3c(sc12)C(c1ccc(Cl)cc1)C(C#N)=C(/N=C/c1ccc(Cl)cc1)O3", "note": "(stereo not given)", "growth": "10.9% (inactive)"},
      {"smiles": "O=C(Nc1ccc(-n2cc(-c3ccncc3)c(-c3ccc(O)c(Cl)c3)n2)cc1)Nc1ccc(Cl)c(C(F)(F)F)c1", "growth": "-6.63% (active)"},
      {"smiles": "O=C1OCC2=C1C(c1cccc(Br)c1)c1cc3c(cc1N2CCO)OCCO3", "note": "(stereo not given)", "growth": "24.7% (inactive)"},
      {"smiles": "Clc1cccc(Cl)c1C(Nc1nc2ccccc2s1)Nc1nc2ccccc2s1", "growth": "72.3% (inactive)"},
      {"smiles": "COc1cnccc1-c1nc2ccc3[nH]ncc3c2c2c1CCCC2", "growth": "39.6% (inactive)"},
      {"smiles": "c1ccc2[nH]c(-c3cc(-c4ccc5c(c4)OCO5)n[nH]3)nc2c1", "growth": "51.2% (inactive)"},
      {"smiles": "CCCCOC(=O)c1ccccc1O", "growth": "95.7% (inactive)"},
      {"smiles": "COc1ccc(/C=N\\NC(=O)c2cc(-c3ccc(Br)cc3)n(-c3ccc(S(N)(=O)=O)cc3)n2)cc1", "growth": "-1.98% (active)"},
      {"smiles": "Cc1ccc(-c2nc3nc(-c4ccccc4)nc(N4CCN(S(=O)(=O)c5ccccc5)CC4)c3o2)cc1", "growth": "101% (inactive)"},
      {"smiles": "CC(=O)Oc1ccc(C(c2ccc(OC(C)=O)cc2)c2ccccn2)cc1", "growth": "17.3% (inactive)"},
      {"smiles": "COC(=O)c1c(C)nc(C)c2c1C(=O)C(Br)=C(NCCN1CCOCC1)C2=O", "growth": "83.4% (inactive)"},
      {"smiles": "CC(O)C(NC(=O)C1CCCN1C(=O)CNC(=O)C1CC(=O)NCC(=O)NC(Cc2c[nH]c3ccccc23)C(=O)NC(Cc2ccc(O)cc2)C(=O)NCC(=O)NC(CO)C(=O)NC(CCC(N)=O)C(=O)NC(Cc2c[nH]c3ccccc23)C(=O)N1)C(=O)NCC(=O)NC(CCC(N)=O)C(=O)NC(CCCNC(=N)N)C(=O)NC(CC(=O)O)C(=O)O", "note": "(stereo not given)", "growth": "100% (inactive)"},
      {"smiles": "CN1CCN(c2nc(-c3csc(-c4ccncc4)n3)cc3ccccc23)CC1", "growth": "25.8% (inactive)"},
      {"smiles": "COc1cccc(-c2nn(-c3ccccc3)cc2-c2ccnc(NCCCNS(=O)(=O)c3cccc(F)c3)c2)c1", "growth": "-10.1% (active)"},
      {"smiles": "CN1CCN(C(=O)/C=C/c2ccc([N+](=O)[O-])o2)CC1", "growth": "77.4% (inactive)"},
      {"smiles": "NNC(=O)c1sc2nc(-c3cnccn3)cc(-c3cccs3)c2c1N", "growth": "97.2% (inactive)"},
      {"smiles": "CC1=Nc2cnc(Nc3ccc(OCCN4CCCCC4)cc3)nc2Nc2ccccc21", "growth": "63.4% (inactive)"},
      {"smiles": "O=c1nc(Nc2cccc(Cl)c2)oc2cc(Cl)oc(=O)c12", "growth": "75.1% (inactive)"},
      {"smiles": "NCCCOc1cc2ccccc2cc1C(=O)NCCCOc1cc2ccccc2cc1C(=O)Nc1ccc(Cl)cc1O", "growth": "-89.6% (active)"},
      {"smiles": "Nn1c(Nc2ccc(S(=O)(=O)Nc3ncccn3)cc2)nnc(/C=C/c2c(O)ccc3ccccc23)c1=O", "growth": "96% (inactive)"},
      {"smiles": "CCC1CN2C(=N1)c1ccccc1-c1cc(Cl)ccc12", "note": "(stereo not given)", "growth": "-7.75% (active)"},
      {"smiles": "c1ccc(CCSc2ncnc3nc[nH]c23)cc1", "growth": "49% (inactive)"},
      {"smiles": "N#Cc1cnn2c(-c3ccc(Cl)cc3)nc(NC3CC3)nc12", "growth": "97% (inactive)"},
      {"smiles": "O=C1C(N2CCN(c3ccccc3)CC2)=C(Cl)C(=O)c2ncccc21", "growth": "-62.8% (active)"}
    ]}
  ]
}
